MEKK3 PB1 HTS = modulators of MEKK3-MEK5 PB1 binding, primary screen, biochemical, wildtype MEKK3, multiplex bead flow cytometry, Alexa488-MEK5; binding response (% of control), % at 10 µM; 1.4% of 290,000 active; Mitogen-activated protein kinase kinase kinase 3 (Homo sapiens), Q99759; bead-based flow cytometry, Alexa488-MEK5 binding to MEKK3; actives lie on both sides; 0 = blocked by unlabeled MEK5, 100 = vehicle;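 active = binding response more than 3 SD above or below the average of its plate-row segment, actives on both sides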;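 also: Alexa488 bead fluorescence after subtracting the streptavidin-only scavenger bead signal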
Target sequence (Q99759 whole entry, looked up): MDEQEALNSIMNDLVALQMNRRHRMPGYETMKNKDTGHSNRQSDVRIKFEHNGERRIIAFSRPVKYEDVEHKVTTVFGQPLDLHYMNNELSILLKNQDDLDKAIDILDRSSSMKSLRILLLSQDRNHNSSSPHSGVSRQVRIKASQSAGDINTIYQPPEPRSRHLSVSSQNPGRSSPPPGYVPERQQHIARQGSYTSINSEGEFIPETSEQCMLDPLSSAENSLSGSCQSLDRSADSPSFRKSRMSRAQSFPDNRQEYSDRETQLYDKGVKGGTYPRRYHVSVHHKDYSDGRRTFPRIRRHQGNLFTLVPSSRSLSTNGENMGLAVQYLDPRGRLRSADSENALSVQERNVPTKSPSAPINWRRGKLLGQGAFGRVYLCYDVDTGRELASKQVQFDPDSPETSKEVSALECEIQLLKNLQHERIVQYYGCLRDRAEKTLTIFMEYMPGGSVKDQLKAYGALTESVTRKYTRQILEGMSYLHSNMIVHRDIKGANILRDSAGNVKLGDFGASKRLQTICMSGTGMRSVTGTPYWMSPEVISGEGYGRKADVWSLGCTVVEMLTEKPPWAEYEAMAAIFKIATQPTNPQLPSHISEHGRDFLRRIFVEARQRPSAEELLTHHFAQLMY
MEKK2 mut-MEK5 = MEK5 binding signal on mutant MEKK2 PB1, primary screen, biochemical, multiplex bead flow cytometry, Alexa488-MEK5. Alexa488-MEK5 binding to MEKK2 mutant. percent response, % at 10 µM. 0.35% of 290,000 active; in the data active = percent response above about 24%, passing the limit was not always enough
MEKK2 WT-MEK5 = modulators of MEK5 binding to wildtype MEKK2, primary screen, biochemical, multiplex bead flow cytometry, Alexa488-MEK5; Alexa488-MEK5 binding to MEKK2 WT; actives lie on both sides; binding response (% of control), % at 10 µM; 1.1% of 290,000 active; in the data active = binding response below about 67% or above about 130%
GRK2 inh = compounds blocking aptamer binding on GRK2 – biochemical, human GRK2, bead flow cytometry, HTS, primary screen; inhibition of aptamer binding, % at 10 µM; Beta-adrenergic receptor kinase 1 (Homo sapiens), P25098; FAM-aptamer displacement from GRK2; 0.59% of 330,000 active; AID 488847, 2010;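 active = inhibition of aptamer binding above 40%, roughly 3 SD of noise, on plates passing a quality check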;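 also: median bead fluorescence of bound FAM aptamer so fluorescent compounds give negative values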
GRK2 CP1 = GRK2 aptamer-displacing inhibitors, retest, confirmation, biochemical, cherry pick 1, bead flow cytometry. shares compounds with GRK2 inh. bead-bound GRK2, FAM-aptamer displacement. aptamer displacement, % at 10 µM. 4% of 2,000 active. AID 504451, 2011;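 active = aptamer displacement above 40%, near three times the noise of non-fluorescent compounds, on plates passing quality checks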;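 also: negative values mostly reflect intrinsic compound fluorescence rather than true enhancement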
FAM quench CP1 = counter-screen for GRK2 aptamer inhibitors: fluorescent aptamer quenchers. shares compounds with GRK2 inh. fluorescence response (% of DMSO), % at 10 µM. 2,000 tested, under 10 active. Carboxyfluorescein RNA aptamer on beads, flow cytometry quenching; active compounds read low;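 active = compounds that quench the bead-bound fluorescent RNA probe, cutting fluorescence to under half of the solvent control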;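 also: counterscreen run without GRK2 so only probe quenching by compound is measured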
GRK2 CP2 = GRK2 aptamer-displacing inhibitors, hit retest, confirmation, biochemical, cherry pick 2, bead flow cytometry. inhibition of aptamer binding, % at 10 µM. 360 tested, under 10 active. bead-bound GRK2, FAM-aptamer displacement. shares compounds with GRK2 inh;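 active = inhibition of aptamer binding above 40%, about triple the noise seen with nonglowing compounds, on plates passing quality control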;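 also: negative values mostly come from compounds that fluoresce themselves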
FAM quench SP = counter-screen for GRK2 binding hits: quenchers of fluorescent RNA aptamer | shares compounds with GRK2 inh | fluorescence response vs DMSO, % at 10 µM | carboxyfluorescein RNA aptamer beads, flow cytometry quenching; active compounds read low | 360 tested, under 10 active;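 active = response vs DMSO under 50%, meaning signal dropped by over half, treated as fluorescence quencher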;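 also: labelled aptamer on streptavidin beads without GRK2 as a quench counter-screen; 100% = bead fluorescence of DMSO wells and lower means quenching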
The depositor's hits bear a star; . = no result given. This is a sample that favours compounds with a hit; in the whole collection about 2.5% have one here.

SMILES	MEKK3 PB1 HTS	MEKK2 mut-MEK5	MEKK2 WT-MEK5	GRK2 inh	GRK2 CP1	FAM quench CP1	others
COc1ccc(OC(=O)c2cnn(-c3ccccc3)c2C)cc1	108.0	7.0	102.0	44.0*	1.3	99.4
COc1ccccc1CNCC(=O)Nc1ccc(N2CCOCC2)cc1	98.0	2.0	100.0	0.0	.	.
O=C(CSc1nc2ccccc2[nH]1)N1CCCCC1	103.0	9.0	103.0	1.0	.	.
CCS(=O)(=O)N1CCC(C(=O)NCc2cccs2)CC1	101.0	2.0	102.0	7.0	.	.
O=c1c2ccccc2nc2n1CCc1c-2[nH]c2ccccc12	.	.	.	19.0	3.2	95.3
Cc1cccc(NC(=O)CSc2c3c(nc4ccccc24)CCC3)n1	85.0	-12.0	84.0	0.0	.	.	GRK2 CP2=17.9;FAM quench SP=98.0
O=c1c2c([N+](=O)[O-])cc([N+](=O)[O-])cc2nc2ccccn12	103.0	2.0	102.0	69.0*	-0.8	97.6
CCCn1nc2cc(C(=O)NCCc3ccc(C)cc3)ccc2c1OCC	97.0	-4.0	96.0	0.0	.	.
COc1ccc(Cl)cc1-c1nc(SCC(=O)NC(C)C)n[nH]1	110.0	-1.0	105.0	46.0*	-0.6	98.0
CCOc1cc(S(=O)(=O)N2CCN=C2Cc2ccccc2)ccc1F	100.0	-1.0	103.0	44.0*	.	.	GRK2 CP2=-6.9;FAM quench SP=101.0
CCCCNC(=O)c1ccccc1SCC(=O)NC1CCCCCCC1	.	.	.	61.0*	-17.9	96.4
CCN1C(=O)/C(=C\C=C2/C=CC=CN2CC)SC1=S	105.0	-1.0	104.0	3.0	.	.
COC(=O)c1ccccc1N1C(=O)[C@@H]2C(c3ccc(F)cc3)=NO[C@@H]2C1=O	97.0	0.0	99.0	0.0	.	.	GRK2 CP2=0.2;FAM quench SP=101.0
CCc1nnc(NC(=O)CSc2nnc(-c3ccc(O)cc3)n2C)s1	102.0	-6.0	101.0	37.0	-4.6	101.7
COc1ccc(C2c3ccc4ccccc4c3Oc3ncn(CCO)c(=N)c32)cc1OC (stereo not drawn)	107.0	15.0	139.0	0.0	.	.
O=C(OCCOc1ccccc1)c1n[nH]c2ccccc12	99.0	-5.0	102.0	78.0*	3.6	97.2
O=C(NCc1ccccc1)c1ccc(CS(=O)(=O)c2ccccc2)o1	104.0	1.0	115.0	0.0	.	.
N#CCCN(C(=O)COC(=O)c1cc(=O)[nH]c2ccccc12)c1ccccc1	.	.	.	45.0*	-0.5	101.0
COc1ccc(OC)c(N(C(=O)c2snc(C(N)=O)c2N)C(C(=O)NCC2CCCO2)c2ccc3ncccc3c2)c1 (stereo not drawn)	100.0	-2.0	101.0	50.0*	7.1	102.0
COc1ccc2cc(C#N)c(SCC(=O)N3CC(=O)Nc4ccccc43)nc2c1	70.0	-9.0	75.0	0.0	.	.
O=C(COC(=O)C1(c2ccc(Cl)cc2)CCCC1)NCc1ccco1	102.0	0.0	99.0	6.0	1.8	105.1
Cc1ccccc1NC(=O)N1CCN(C/C=C/c2ccccc2)CC1	100.0	-1.0	103.0	66.0*	2.9	99.0
CC(CNc1ccccc1O)C(=O)O (stereo not drawn)	99.0	-2.0	100.0	62.0*	.	.	GRK2 CP2=24.6;FAM quench SP=108.0
CSc1ccc(CCNC(=O)c2cccc3c2C(=O)N(C2CCCCC2)C3)cc1	105.0	0.0	100.0	0.0	.	.
OCCC1CN(Cc2cccc3c2OCO3)CCN1C1CCCCC1 (stereo not drawn)	103.0	5.0	104.0	99.0*	0.9	98.1
O=C1c2nccnc2C(=O)N1c1ccc(C(F)(F)F)cc1	105.0	1.0	98.0	57.0*	-1.6	101.7
